Measurements from the supplement of paper PMC11417369.
Over roughly 25,000 sequences, “ln(normalized median fluorescence intensity)” has its median near 7.1; the highest 2% begin near 10. The list comes from a sample in which the highest values are over-represented; it also holds similar and randomly drawn sequences.

Tested on: PfSIP2 AP2 domain 1 (GST-tagged)
Assay: gcPBM binding intensity (ln(normalized median fluorescence intensity)); higher = stronger DNA binding
In short: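 For binding intensity, the highest Masliner-normalised natural-log median intensity across replicate spots of either probe orientation was taken. Protein bound to the array was stained with Alexa488 anti-GST antibody and scanned at 488 nm. The protein, GST-tagged P. falciparum DNA-binding domains from E. coli at about 25 μg on average, had been applied for 1 h to an Agilent 4 × 180k array of primer-extended double-stranded 36-bp intergenic genomic probes and negative controls.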

Sequence | gcPBM binding intensity (ln)
AAATAAAAATTAAAAAAATAGAAACGAATTGAATGC [TGCATGCA_negctrl_site365] | 7.2
TAATTATTTTAAAAAGTGCATTAAAAGATATTAAAT [GTGCAC_site9694] | 8.22
TATAAAACGGATGAACAACAAATCATATGGCACAAA [TGCATGCA_negctrl_site608] | 7.23
ATAAGATAGGCATATACACACATTTATTTACAGATA [CACACA_site5754] | 6.87
ATTTATTTCTTGTTAGTGCACTTTCTTTGGTAAAAT | 11.1
ACTTTAACCTGAACGGTGCATAAAATTTTGGCATTA | 10.8
ACAAAATAATTGTTTACACACCCATTTGTAATTTTA [CACACA_site3615] | 6.88
ATCATATATTATTTATGTACTTATTTATAATAATAT [XGTACX_site8257] | 7.06
CATATAAAAATATATGCACACAAATAAAAAATTATA [CACACA_site9210] | 7.29
TTTATATTTATGATGGGTACACAAAATTTTACCCAT [XGTACX_site1504] | 6.96
CTCAAATGTTATTGTAGTACCTAAAAAATATATTCT [XGTACX_site1970] | 6.97
TAAGAAATAAATAGTACACACATAGACACCCACCCA [CACACA_site8429] | 7.39
TACTTTTATATGAATACACACAGGAATATAAATATG [CACACA_site7647] | 7.2
ATTTCTTTTGTTATAGTGCATAATATTTATGTACGT | 8.59
TACGTTATGTTGAATAGTACAATTTGGTGAACAGGT [XGTACX_site1729] | 7.51
CCTAATTTTATTAGGGTGCATTTTTAGTTAAATATA | 11.2
AATAGAACAAATAAAACACACACATATATATATATA [CACACA_site8893] | 9.42
TTTTATAATCATAATAGTACTTTTTCTTTTTCACAT [XGTACX_site5017] | 6.7
ATAAAAATTGATTATACACACGCGCACCCACAACAA [CACACA_site3536] | 11.2
ATTAGTTTACACATATGTACATATATTACAACAAAA [XGTACX_site275] | 7.34
GCACAAATATATATATATATATATATATATATATAT [GTGCAC_negctrl_site661] | 9.36

Sequence | gcPBM binding intensity (ln)
TCTTTTCTCGGAAGGGTGCAAGGAATTAATGAAATA [GTGCAC_site9706] | 11.1
TAATATAATATATAGGTGCAATATTAACAAAAATTT | 9.61
TATCCCCTTGTCCATATTAATTGTGACATCATATAT [XGTACX_negctrl_site9] | 7.09
ATACTATTATATATATGTACATATATATGATGCTCT [XGTACX_site1771] | 7.22
TTATAAAGAATTAGGAGTACAAATGCATATATAATA [XGTACX_site6580] | 7.3
TTATAATATATATAAAAGAAAAAAAATTATAATATA [CACACA_negctrl_site90] | 6.69
ATCGGTAATATTAACACACACATTTATATATATTTA [CACACA_site1084] | 7.2
CCTTTCACATATAATACATGCATTATTATATATGAA [TGCATGCA_site287] | 7.51
TATGAAGTGCACAATACACACTAATTCTATATAAAT [CACACA_site7269] | 11.2
TAGAAAAACATTACGTGTACCAAACATCCTAGCAAC [XGTACX_site4888] | 7.19
AATATTTATGGGTGCACACAAACATACAGATATATA [CACACA_site5810] | 12.1
AAAAAAAAAAAACACACACACACACCCAAATATATA [CACACA_site150] | 7.14
AAATATAATTAATGATGTACACTTATAGATATTGAT [XGTACX_site8435] | 7.09
TTATTTATTTATTCATGTACGTGTATTTTTTAAAAA [XGTACX_site7915] | 7.28
TATATATATAAGTGCACACTGAACCAAGAAAATTAT [CACACA_site3008] | 10.5
TAAAAATAATTTGCATGTACATAGGTCGATGTATTT [XGTACX_site1357] | 7.08
ATTATATATAAGAAGAGTACTGAATATGTGCAATAT [XGTACX_site4471] | 7.43
TACTATAAGATATATACACACAAGAAATACAAAACG [CACACA_site6764] | 7.53
TTTATTTGTTCATGCGTGCACTTGATAACAATGTAC [GTGCAC_site9561] | 9.9
TGTTAAAATTATTTGGTGCACTTGTTTTACCTTATT | 11.3
TAATTATAATAATAACGTACATATATAAAATGGTGA [XGTACX_site8434] | 7.21

Sequence | gcPBM binding intensity (ln)
TATGTATGTGCTTGTGCGCACCGATAATATAGCCAA | 9.96
AAAAAAAAATATATATATATATATATATAATAAAAA [CACACA_negctrl_site639] | 7.48
AGTGTGTGTAATAAAGTGCATTAAAAATGACACGTA | 8.55
GTGTATTTGGTGCGCACACACATGCAAAAAGAAATA [CACACA_site4768] | 11.6
TGTATATGTGAAGCAAGGGATGCGGCAGACATAACA [CACACA_negctrl_site1339] | 7.07
TAAAATTAAATGAAATCATTATTCATTTTTATTTTA [CACACA_negctrl_site1281] | 6.67
ATTATGCACGGACACACACACACACCCCTAAAAAAT [CACACA_site5426] | 7.88
ACATATTTTATTTTTTGTACACATATATTATTTTTT [XGTACX_site6528] | 7.28
GTCTAAAAATAAAAAGTGCATTTGTTTAATATTTTG | 9.52
AAATTGAGACAACAGGTGCATATAAATATACAGTGT [GTGCAC_site9634] | 10.6
TTTATTTTGTTTATGGTGCATTTTATGTAAATATAT | 10.8
TTTTAACAAAAAAAAAGAAAAGAAAAGAAAATAATA [XGTACX_negctrl_site530] | 6.54
TTTTTTATTAAATATATATAATAATAATAATTTGTA [CACACA_negctrl_site1719] | 6.88
TTTATTTTATCATTTGCACACGCACGCCCACATAAA [CACACA_site353] | 7.85
TAAAAACATTTAAATTGTACGGAAATAAAAATTTTT [XGTACX_site8225] | 6.94
AAAAAACACGCGCACACACACACACGCGCCCACATA [CACACA_site7106] | 7.16
TCATTTTAATTAAAAGTGCAAAAAATAATATAACTA [GTGCAC_site9968] | 8.31
TAAACATAAATATGCACACATATACATATATTCATA [CACACA_site2667] | 7.34
TTTTTTTCTAATTATGCACACATATCAAAATATTCA [CACACA_site8886] | 10.3
